A number with no mark means an inactive call. The source made the active and inactive calls. Calls come from the whole dose curve; as a rule, active = well fitted curve in the direction sought with a large enough effect in the repeat runs; inconclusive = weak or mixed curves; inactive = flat fitted curve, though single readings scatter.
% is set by controls: 0 for no effect and ±100 for the full control effect.

A short description of the experiment: qHTS assay to test for compound auto fluorescence at 590 nm (red) in HEK293 cells (AID 720679). Conditions: red autofluorescence 540/590 nm; series mostly up to 91.3 µM. The text has this: National Center for Advancing Translational Sciences [NCATS]
NIH Chemical Genomics Center [NCGC]
U.S. Environmental Protection Agency [EPA]
National Institutes of Environmental Health Sciences [NIEHS]
National Toxicology Program [NTP]
U.S. Food and Drug Administration [FDA]
Compound auto fluorescence often interferes with screening of the compound library against various biological targets and signaling pathways. Some of these compounds may have fluorophoric properties. Such properties may interfere with the assay outputs resulting in false positives and/or negatives. To decrease such complications and ensure the compound activities are relevant in terms of biological response, the Tox21 10K compound library was screened for auto fluorescence.
From the fluorophores used as reporter signals in our screening assays, the auto fluorescence equivalencies of compounds against three fluorophores have been evaluated: Triamterene, Fluorescein and Rose Bengal sodium for blue, green and red fluorescence, respectively. The fluorescence intensities were measured using Excitation/Emission wavelengths at 405/460nm, 485/535nm and 540/590nm for blue, green and red labels, respectively. This assay includes the red fluorescence data.
Tox21 Assay Protocol Summary:
2,000 HEK293 cells in 5 uL of culture medium containing 10% dialyzed FBS per well were dispensed into black wall/clear bottom 1536-well plates using a Multidrop Combi Dispenser (Thermo Scientific). The assay plates were incubated for 4-5 hr at 37C to allow cell attachment to the well bottom, followed by the transfer of 23 nL compound or DMSO vehicle by a pintool work station (Kalypsys, San Diego, CA). After the assay plates were incubated overnight at 37C and 5% CO2, fluorescence intensities in the assay plates were measured by an Envision (PerkinElmer, Shelton, CT) plate reader using three labels for measuring blue, green and red fluorescence at […] 460, 535 and 590nm respectively.
For orientation: qHTS replaces the single test concentration by a dilution series.
For `O.O.O.O.O.O.O.O=S(=O)([O-])[O-].[Co+2]`, the compound was called inactive. On the same count and under the same terms, then `Nc1cc(Cl)ccc1Cl`, with “inactive”. In the case of `[O]=[Cr](=[O])([OH])[O][Cr](=[O])(=[O])[OH]`, the compound was classed as inactive. In the case of `CC(Cc1ccc(OCC(=O)O)cc1)NCC(O)c1csc(C(F)(F)F)n1` (stereo not given), the outcome was inactive. Consider `Cc1ccccc1OP(=O)(Oc1ccccc1C)Oc1ccccc1C`, for which the result was inactive.

Regarding `[O-][Cl+3]([O-])([O-])O`, the compound was classed as inactive. Consider `O=P(Cl)(Cl)Cl`, for which the call was inactive. With `c1ccc2c(c1)cc1ccc3cccc4ccc2c1c34`, the outcome was inactive.

As to `[Cl-].[Cl-].[Cl-].[Yb+3]`, the compound was called inactive. Take `C[C@H]1[C@H](c2ccc(Cl)cc2)SC(=O)N1C(=O)NC1CCCCC1`: the compound was classed as inactive.

For `CSC(=O)c1c(C(F)F)nc(C(F)(F)F)c(C(=O)SC)c1CC(C)C`, the call was inactive. With `CCC(C)Br` (stereo not given), the compound was classed as inactive. For the compound `CN(C)C(=S)SSC(=S)N(C)C`, the compound was called inactive.

For `CC(=O)[O-].CC(=O)[O-].O.O.O.[Pb+2]`, the compound was classed as inactive. On the same count and under the same terms, as for `N#Cc1c[nH]cc1-c1cccc2c1OC(F)(F)O2`, the entry is “inactive”; as for `CNC(=O)O/N=C(\C)C(C)S(C)(=O)=O` (stereo not given), “inactive”.

On to `CCCCC/C=C\C/C=C\C/C=C\C/C=C\CCCC(=O)NCC(=O)O`, for which the fluorescence, % of fluorescent control was 0.123% [at 3.72 µM]. Consider `CCN(CC)CCc1c[nH]c2ccccc12`, for which the compound was classed as inactive. Same read-out and setting: then `O=C(N[C@@H]1N=C(c2ccccc2F)c2cccc3c2N(CC3)C1=O)c1cc2ccccc2[nH]1`, with “inactive”; and `C#CCO`, with “inactive”. For the compound `CC(=O)O.CC(=O)O.CC(=O)O.CC(=O)O.CC(=O)O.CC(=O)O.CC(=O)O.O.O.[Cr].[Cr].[Cr]`, the outcome was inactive. For the compound `O=C(NC(=O)c1c(F)cccc1F)Nc1ccc(Oc2ccc(C(F)(F)F)cc2Cl)cc1F`, the result was inactive. Still for that read-out and setting: as for `CC(=O)[O-].CC(=O)[O-].CC(=O)[O-].[Cr+3]`, the entry is “inactive”. As to `O=S(=O)(O)F`, the compound was called inactive. Same read-out and setting: as for `[O]=[Cr][O][Cr]=[O]`, the entry is “inactive”. Same read-out and setting: as for `COP(=S)(NC(C)C)Oc1ccc(C)cc1[N+](=O)[O-]` (stereo not given), the entry is “inactive”; as for `Oc1cc(Cl)cc(Cl)c1`, “inactive”; as for `C[N+]1(C)[C@@H]2CC[C@H]1CC(OC(=O)C(CO)c1ccccc1)C2` (stereo not given in full), “inactive”. For the compound `CC(Cl)CCl` (stereo not given), the compound was called inactive. The same measure, in the same setting: then `C=CC(=O)[O][Sn]([CH2]CCC)([CH2]CCC)[CH2]CCC`, with “inactive”; and `CCO/N=C(\CC)C1=C(O)CC(c2c(C)cc(C)cc2C)CC1=O` (stereo not given), with “inactive”. Same read-out and setting: as for `C[C@]12C/C(=C/O)C(=O)C[C@@H]1CC[C@@H]1[C@@H]2CC[C@@]2(C)[C@H]1CC[C@]2(C)O`, the entry is “inactive”. Take `O=S1OCC2C(CO1)C1(Cl)C(Cl)=C(Cl)C2(Cl)C1(Cl)Cl` (stereo not given): the call was inactive. Still for that read-out and setting: as for `N#CSCc1ccccc1`, the entry is “inactive”. As for `CCCCON=O`, the result was inactive. With `COC(=O)c1cc(Oc2ccc(Cl)cc2Cl)ccc1[N+](=O)[O-]`, the outcome was inactive.

With `Clc1ccc(C2(Cn3cncn3)OCCO2)c(Cl)c1`, the compound was classed as inactive.

As for `[C-]1=CC=CC1.[Cl][Zr+2][Cl].c1cc[cH-]c1`, the result was inactive. `CCC[CH2][Sn]([CH2]CCC)([O]C(C)=O)[O]C(C)=O`: the compound was called inactive. Same read-out and setting: then `c1ccc(Nc2ccc(Nc3ccccc3)cc2)cc1`, with “inactive”.

For the origin of these results see PubChem BioAssay (Tox21).
